Among the data in PubChem BioAssay AID1903 (Southern Research Specialized Biocontainment Screening …, 2009) are inhibition values, retold here.

Molecules are shown by their SMILES. Screen size: about 310,000 compounds; about 1,200 (0.39%) were called active. The rule behind the calls is not given here. Only a sample is shown. Results with a measured potency or affinity are listed apart.

Chain of Large T antigen (Simian virus 40) (P03070 whole entry, looked up): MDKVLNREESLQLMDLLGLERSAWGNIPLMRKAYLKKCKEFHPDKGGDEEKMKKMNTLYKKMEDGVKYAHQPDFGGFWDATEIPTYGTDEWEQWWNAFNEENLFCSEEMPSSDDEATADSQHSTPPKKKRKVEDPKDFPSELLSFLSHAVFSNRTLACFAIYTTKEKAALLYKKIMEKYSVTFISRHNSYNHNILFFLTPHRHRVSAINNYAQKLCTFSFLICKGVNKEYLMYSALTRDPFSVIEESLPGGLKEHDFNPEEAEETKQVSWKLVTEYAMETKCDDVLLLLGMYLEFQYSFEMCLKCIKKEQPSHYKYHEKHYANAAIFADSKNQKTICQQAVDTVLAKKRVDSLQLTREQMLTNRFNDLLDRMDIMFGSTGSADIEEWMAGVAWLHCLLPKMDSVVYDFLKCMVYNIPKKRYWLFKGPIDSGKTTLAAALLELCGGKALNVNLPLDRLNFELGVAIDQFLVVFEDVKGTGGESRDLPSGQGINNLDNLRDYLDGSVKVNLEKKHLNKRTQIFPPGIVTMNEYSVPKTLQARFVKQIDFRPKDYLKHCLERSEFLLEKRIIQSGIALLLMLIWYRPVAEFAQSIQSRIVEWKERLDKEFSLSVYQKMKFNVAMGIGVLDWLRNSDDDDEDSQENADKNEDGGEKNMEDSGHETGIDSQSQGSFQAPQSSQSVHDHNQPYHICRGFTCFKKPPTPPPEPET

This assay concerns the target Large T antigen (Simian virus 40) (UniProt P03070). The assay is described as follows: TAg ATPase/helicase activity blockers – biochemical (AID 1903). The settings on record: SV40 large T antigen ATPase/helicase inhibition assay; at 20 µM; stronger effect = higher value.
By inhibition is commonly meant the change of the read-out against control, counted positive when it falls. As to `O=C(CCc1nnc2ccc(NCc3ccco3)nn12)Nc1ccccc1F`, the inhibition was 14.6% (inactive).

With `CCN(c1ccccc1)S(=O)(=O)c1cccc(C(=O)NCC(c2ccco2)N2CCCC2)c1` (stereo not drawn), the inhibition is 20.1% (inactive). As for `CCN(CC)S(=O)(=O)c1ccc(NC2=NS(=O)(=O)c3ccccc32)cc1`, the figure is 5.33% (inactive). As for `O=S1(=O)N=C(Nc2ccc(N3CCOCC3)cc2)c2ccccc21`, the figure is 7.37% (inactive); as for `CN(C)CCOC(=O)C12CC3(C)CC(C)(CC(C)(C3)C1)C2`, 20.7% (inactive); as for `COc1ccc(S(=O)(=O)/N=C2/NC(=O)/C(=C\c3cc(OC)c(OC)cc3[N+](=O)[O-])S2)cc1`, 31.5% (inactive). On to `COc1cc(/C=C2\S/C(=N/S(=O)(=O)c3ccccc3)NC2=O)c([N+](=O)[O-])cc1OC`, for which the inhibition is 23% (inactive). The value for `Cc1ccnc(NC(c2ccccc2O)c2oc(CO)cc(=O)c2O)c1` (stereo not drawn) was 13.4% (inactive). The value for `COc1cccc(CN2CCN(Cc3nc4c(s3)CCCC4)CC2CCO)c1` (stereo not drawn) was 7.56% (inactive); that for `N#Cc1ccc(Oc2ccc(S(=O)(=O)N3CCOCC3)cn2)cc1` was 8.88% (inactive); that for `O=C1Nc2ccccc2/C1=C/c1ccccc1Cl` was 4.98% (inactive).

Regarding `O=C1NC(=O)/C(=C/c2ccccc2Cl)N1`, the inhibition was 2.2% (inactive). Regarding `O=C1CCC(C(=O)OCC(=O)c2ccccc2)N1` (stereo not drawn), the inhibition is -3.04% (inactive). As for `Cc1ccc([C@@H]2[C@@H]3C(=O)N(C)C(=O)[C@@H]3[C@]3(C)C(=O)N(Cc4ccccn4)CC(=O)N23)o1`, the figure is 21.8% (inactive); as for `CC1=Nc2cccc3cccc(c23)N1`, 14.5% (inactive). On to `CC(C)C1=Nc2cccc3cccc(c23)N1`, for which the inhibition was 31.8% (inactive). As to `NS(=O)(=O)c1ccc(CNS(=O)(=O)c2ccc3ccccc3c2)cc1`, the inhibition is 8.92% (inactive).

As for `O=S1(=O)N=C(N(CCO)/N=C/c2ccccc2)c2ccccc21`, the inhibition was -0.93% (inactive). The value for `O=C(O)CCCc1ccc2c(c1)CCc1ccccc1-2` was 4.11% (inactive). Take `CC(=O)Nc1ccc2c(c1)CCc1ccccc1-2`: the inhibition was 2.87% (inactive). As for `CCCCNC(=S)NNC(=O)c1c(Cl)c(C)nn1C`, the figure is 13.2% (inactive); as for `CCSC1=N/C(=C\c2ccc(-c3ccccc3[N+](=O)[O-])o2)C(=O)S1`, 45.4% (inactive); as for `Cc1ccc(C(=O)/C=C/c2ccc(-c3ccccc3[N+](=O)[O-])o2)cc1`, -1.93% (inactive).

For the compound `CCN1C(=O)/C(=C\c2ccc(-c3ccc([N+](=O)[O-])cc3OC)o2)SC1=Nc1cccc(C(=O)O)c1`, the inhibition was 13.7% (inactive). `CC1=NN(c2ccc(Br)cc2)C(=O)/C1=C/c1ccc(-c2ccccc2C(=O)O)o1`: the inhibition was 33.3% (inactive). The value for `COC(=O)c1ccccc1-c1ccc(/C=C2\C(=O)N(c3ccccc3)N=C2c2ccccc2)o1` was -14% (inactive); that for `COc1ccc(OC)c(CNc2ccc([N+](=O)[O-])cc2C)c1` was -3.94% (inactive). Consider `COc1ccc(Br)cc1S(=O)(=O)n1c([N+](=O)[O-])cnc1C`, for which the inhibition was -1.15% (inactive). Take `C=CCn1cccc(C(=O)Nc2ccc(C)c(C)c2)c1=O`: the inhibition is 10.4% (inactive). As for `Cc1ccc(CNC(=O)COC(=O)Cc2ccc(-c3ccccc3)cc2)cc1`, the figure is 1.94% (inactive); as for `CCc1nnc(NC(=O)CCN2C(=O)C3CCCCC3C2=O)s1` (stereo not drawn), 8.24% (inactive). As for `CCOC(=O)C(C)Sc1nc2c(c(=O)[nH]c(=O)n2C)n1C/C=C(/C)Cl` (stereo not drawn), the figure is 0.445% (inactive); as for `CC(=O)Oc1ccc2oc(/C=C/N(C)C)c([N+](=O)[O-])c2c1`, 13% (inactive).

For the compound `CN(C)/C=C/c1oc2ccc(O)cc2c1[N+](=O)[O-]`, the inhibition is 32% (inactive).

For the compound `OC(COc1ccc(CNCCc2ccccc2F)cc1)CN1CCCCC1` (stereo not drawn), the inhibition was 5.86% (inactive). As for `COCCNC(=S)N/N=C(\C)c1ccc(OC)cc1`, the figure is 13.8% (inactive); as for `COCCNC(=S)N/N=C(\C)c1ccc(OC(F)F)cc1`, 21.1% (inactive); as for `COC(=O)c1ccccc1NC(=O)CSc1n[nH]c(C)n1`, 0.8% (inactive).

With `Cc1ccc(Cl)cc1NC(=O)C(NS(=O)(=O)c1cccs1)c1ccccc1` (stereo not drawn), the inhibition is 3.94% (inactive). As for `CC(C)C(NS(=O)(=O)c1ccc2c(c1)OCCCO2)C(=O)O` (stereo not drawn), the figure is -3.36% (inactive); as for `Nc1ccc2nc(-c3ccc(-c4nc5ccc(N)cc5[nH]4)cc3)[nH]c2c1`, 12.1% (inactive); as for `Nc1ccc2nc(-c3ccc(Cl)cc3)[nH]c2c1`, 28% (inactive). Consider `Cc1ccc(-n2nc(C(=O)O)nc2-c2ccccc2)cc1`, for which the inhibition was 38% (inactive). The value for `Cc1cc(=O)nc2c3ccccc3n(CC(=O)NCCC3=CCCCC3)n12` was 2.66% (inactive); that for `COc1ccc(S(=O)(=O)N2CCOC2CNC(=O)C(=O)NCCc2ccccc2)cc1C` (stereo not drawn) was 6.95% (inactive). On to `C=Cc1ccc(N=Cc2c(O)ccc3ccccc23)cc1`, for which the inhibition is -18.3% (inactive). In the case of `O=[N+]([O-])c1ccc(N2CCOCC2)cc1NCc1ccccc1`, the inhibition is 5.38% (inactive). The value for `COc1cccc(/C=N/N2CCOCC2)c1O` was 3.29% (inactive). As for `CN1CCN(/N=C/c2c3ccccc3c(Cl)c3ccccc23)CC1`, the inhibition was 1.67% (inactive). The value for `COc1cccc(C=Nc2ccc3c(c2)OCCO3)c1O` was 21.9% (inactive). Take `O=C(O)c1ccc(N=Cc2c(O)ccc3ccccc23)cc1`: the inhibition is 6.09% (inactive). As for `Cc1ccc(O)c(N=Cc2cc(Cc3ccccc3)cc([N+](=O)[O-])c2O)c1`, the figure is 15.2% (inactive); as for `CN1CCN(CC(=O)N/N=C\c2c[nH]c3ccccc23)CC1`, 5.96% (inactive). Consider `Cc1c(C(=O)N2CCOCC2)c(S(=O)(=O)Nc2ccc(OC(F)(F)F)cc2)c(C)n1C`, for which the inhibition is 4.66% (inactive). As for `CC(=O)c1c(C)[nH]c(C(=O)OC2CCCCC2=O)c1C` (stereo not drawn), the figure is 6.27% (inactive).

On to `Cc1ccsc1C=Nc1c(C)n(C)n(-c2ccccc2)c1=O`, for which the inhibition was 4.72% (inactive). As for `COCCNC(=O)C(c1ccco1)N(C(=O)Cn1nnc2ccccc21)c1ccccc1C` (stereo not drawn), the figure is 2.93% (inactive); as for `Cc1ccc(CN2CC(C(=O)N(C)CC(=O)Nc3cccc(F)c3)CC2=O)cc1` (stereo not drawn), 25.6% (inactive). The value for `CC(CC(=O)N(C)c1c(N)n(Cc2ccccc2)c(=O)[nH]c1=O)c1ccccc1` (stereo not drawn) was 12.7% (inactive); that for `COc1ccccc1CNc1nc(S(=O)(=O)c2ccccc2)c(Cl)s1` was 21.1% (inactive).

As for `O=C(NC1CCCCC1)C(c1ccco1)N(CCc1ccccc1)C(=O)C(F)(F)F` (stereo not drawn), the inhibition was 9.43% (inactive).

For the compound `COC(=O)c1cccc(NC(=O)c2cnn(C)c2)c1`, the inhibition was 3.5% (inactive).

For the compound `Oc1c(Cl)cc(Cl)cc1C=Nc1ccc(N2CCOCC2)cc1`, the inhibition was 15.7% (inactive). The value for `CN(C)c1nc(N/N=C/c2c[nH]c3ccccc23)nc(N2CCOCC2)n1` was 27.1% (inactive); that for `Oc1cc(Br)ccc1C=Nc1ccc(N2CCCCC2)cc1` was 10.6% (inactive); that for `Oc1c(Br)cc(Cl)cc1C=Nc1ccc(N2CCOCC2)cc1` was 17.2% (inactive). As for `C(=N\Nc1nc(Nc2ccccc2)nc(N2CCOCC2)n1)/c1c[nH]c2ccccc12`, the figure is 5.43% (inactive); as for `Cc1cc(Br)cc(C=Nc2ccc(N3CCOCC3)cc2)c1O`, 19.2% (inactive).

For the compound `O=C1[C@H]2[C@@H](c3ccc(Cl)cc3)N3C(=O)N(c4cccc(Cl)c4)C(=O)[C@@]3(Cc3ccccc3)[C@H]2C(=O)N1C1CCCCC1`, the inhibition was 6.67% (inactive). As for `Cc1ccc(S(=O)(=O)N2CCN(S(=O)(=O)c3ccc4c(c3)OCCO4)CC2)cc1`, the figure is 2.43% (inactive). The value for `O=C(C1CCN(C2CC(=O)N(c3ccc(F)cc3)C2=O)CC1)N1CCOCC1` (stereo not drawn) was 6.36% (inactive); that for `COc1ccccc1N1CCN(C(CNS(C)(=O)=O)c2cccnc2)CC1` (stereo not drawn) was 10% (inactive); that for `CCOC(=O)c1[nH]c(C)c(C(=O)N2CCN(c3ccc(F)cc3)CC2)c1C` was 27.5% (inactive). The value for `C/C(CC(=O)Nc1ccc2c(c1)OCCO2)=N\NC(=O)COc1cccc(C)c1` was 6.15% (inactive); that for `O=C(COC(=O)[C@@H]1CCCN1S(=O)(=O)c1ccc(Cl)cc1)NC1CCS(=O)(=O)C1` (stereo partly drawn) was 1.86% (inactive); that for `CCOc1ccc(/C=N/NS(=O)(=O)c2ccc(C)cc2)cc1OC` was 12.6% (inactive). Turning to `COC(=O)C1=C(C)Nc2[nH]c(=S)[nH]c(=O)c2C1c1ccc(O)cc1` (stereo not drawn), the inhibition was 26.6% (inactive). As for `Cc1ccc(C2C3=C(CCCC3=O)Nc3[nH]c(=S)[nH]c(=O)c32)cc1` (stereo not drawn), the figure is 23.7% (inactive). As for `COC1Cc2ccccc2N(C(N)=O)c2ccccc21` (stereo not drawn), the figure is 11.8% (inactive); as for `NS(=O)(=O)c1ccc(CCNC(=O)CSc2nc3ccccc3c3nc(CCN4CCCCC4)nn23)cc1`, 1.71% (inactive). The value for `COc1ccc(C2=CC3=C(Br)C(=O)C(C)(OC(=O)c4ccco4)C(=O)C3=CO2)cc1` (stereo not drawn) was 50.8% (inactive); that for `COc1ccc(C2=CC3=C(Br)C(=O)C(C)(OC(=O)c4cccs4)C(=O)C3=CO2)cc1` (stereo not drawn) was 52.5% (inactive). As to `COc1ccc2oc(C)c(C(=O)NN)c2c1`, the inhibition is 28.3% (inactive). The value for `O=C(NC1CCS(=O)(=O)C1)Oc1ccccc1` (stereo not drawn) was 6.71% (inactive). As to `O=C(NC1CCS(=O)(=O)C1)Oc1ccc(Cl)cc1` (stereo not drawn), the inhibition was 9.05% (inactive).

On to `O=[N+]([O-])c1ccccc1-c1cc(-c2ccccc2O)n[nH]1`, for which the inhibition was 5.15% (inactive). Regarding `O=[N+]([O-])c1ccccc1-c1cc(-c2cc(Cl)ccc2O)n[nH]1`, the inhibition was 19% (inactive). As for `O=C(OCC(=O)N1CCN(c2ccccc2)CC1)c1cccs1`, the figure is 3.9% (inactive). Take `O=C(CSc1ccc(-c2nc3ccccc3[nH]2)cn1)Nc1ccc2c(c1)OCCO2`: the inhibition is 3.79% (inactive).

On to `CCN(c1ccc(NC(=O)COC(=O)c2ccc(C)s2)cc1)C(C)C`, for which the inhibition was 29.8% (inactive). With `CCOC(=O)c1c(C)[nH]sc1=S`, the inhibition was 15% (inactive). Consider `CCOC(=O)c1c(N)sc(N)c1C(=O)OCC`, for which the inhibition is 36.6% (inactive). As for `O=C(NC(=S)Nc1ccccc1[N+](=O)[O-])c1cncc(Br)c1`, the figure is 7.4% (inactive).
